The values below come from PubChem BioAssay (EPA / NIEHS).

A word on the AC50: it is the concentration giving half of the maximal activity seen.

The source made the active and inactive calls. Rule for the calls: active = hit-call score of the fitted dose curve at least 0.9, where 1 is the maximum; inactive = score below 0.9.

Assay [1] is described as follows: ATG_GLI_CIS: Attagene CIS-FACTORIAL HepG2 Assay for human Zinc Finger Protein GLI1 (AID 2282945). The settings on record: HepG2, Attagene cis-factorial reporter mRNA, GLI element; actives raise or lower the signal. The method, boiled down: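 HepG2 cells transiently transfected with cis-promoter multiplexed reporter units report endogenous transcription factor activity. After 24 h chemical exposure, reporter mRNA was quantified by RT-PCR, 6-FAM labelling, HpaI digestion and capillary electrophoresis, with bidirectional fitting against DMSO.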

Assay [2] concerns the target Bile acid receptor (Homo sapiens) (UniProt Q96RI1). In words: ATG_IR1_CIS: Attagene CIS-FACTORIAL HepG2 Assay for human Nuclear Receptor Subfamily 1 Group H Member 4 (NR1H4), IR1 submotif (AID 2282946). The following applies: IR1 reporter transcription, actives raise or lower the signal. The method, boiled down: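 Readout: reporter transcript levels by RT-PCR with fluorescent capillary electrophoresis, from HepG2 cells transiently transfected with multiplexed cis-regulated reporters and dosed 24 h. Gain- or loss-of-signal fitted versus DMSO negative control.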

A short description of assay [3]: ATG_GRE_CIS: Attagene CIS-FACTORIAL HepG2 Assay for human Glucocorticoid Response Elements (GRE) (AID 2282947). The settings on record: HepG2 GRE cis-reporter, Attagene multiplex mRNA; actives raise or lower the signal. The method, boiled down:
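HepG2, transient cis-reporter transfection, 24 h. Reporter mRNA: RT-PCR then CE, fluorescence. Fit both directions vs DMSO.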

A short description of assay [4]: ATG_ISRE_CIS: Attagene CIS-FACTORIAL HepG2 Assay for human Interferon Regulatory Factor 1 (IRF1) binding to an Interferon-Stimulated Response Element (ISRE) (AID 2282948). The settings on record: HepG2 ISRE cis-reporter (Attagene), mRNA transcription readout; actives raise or lower the signal. In short, it runs like this: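 Uses HepG2 liver cells transfected with cis-regulated reporters and measures mRNA 24 h post-dosing through RT-PCR, primer-extension labelling and capillary electrophoresis, with DMSO as negative control.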

A short description of assay [5]: ATG_M_32_CIS: Attagene CIS-FACTORIAL HepG2 Assay for M32 Transcription Factor (Internal Marker) (AID 2282949).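 Note: background control marker of the multiplexed CIS panel rather than a real target.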 The settings on record: HepG2 Attagene cis-factorial M32 reporter, mRNA; actives raise or lower the signal. In short, it runs like this: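 Using DMSO as baseline, bidirectional curve fits were applied to reporter mRNA signals. These came from transiently transfected HepG2 cells exposed for 24 h, with RNA analysed by RT-PCR, FAM primer extension, HpaI digestion and CE.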

A short description of assay [6]: ATG_M_06_CIS: Attagene CIS-FACTORIAL HepG2 Assay for M06 Transcription Factor (Internal Marker) (AID 2282950). The settings on record: HepG2 Attagene CIS-FACTORIAL M06 internal marker reporter; actives raise or lower the signal. In short, it runs like this:
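HepG2 cells transiently transfected with cis-regulated multiple reporter transcription units were exposed to chemical for 24 h; reporter mRNA was quantified by RT-PCR, 6-FAM primer labelling, HpaI digestion and capillary electrophoresis, fitted bidirectionally against DMSO.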

The target in assay [7] is Hypoxia-inducible factor 1-alpha (Homo sapiens) (UniProt Q16665). In words: ATG_HIF1a_CIS: Attagene CIS-FACTORIAL HepG2 Assay for human Hypoxia Inducible Factor 1 (HIF1A) (AID 2282951). The following applies: HepG2 Attagene cis-factorial HIF1a reporter transcription; actives raise or lower the signal. The method, boiled down: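 In this multiplexed cell assay, HepG2 cells bearing transfected cis reporters are dosed for 24 h and reporter mRNA is read by RT-PCR plus capillary electrophoresis; signal increases and decreases are both scored against DMSO.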

The target in assay [8] is Hepatocyte nuclear factor 6 (Homo sapiens) (UniProt Q9UBC0). The assay can be described thus: ATG_HNF6_CIS: Attagene CIS-FACTORIAL HepG2 Assay for human Hepatocyte Nuclear Factor 6 (HNF6) (AID 2282952). The following applies: HepG2 Attagene cis-factorial HNF6 reporter transcription; actives raise or lower the signal. The method, boiled down: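 Readout: fluorescent reporter-transcript fragments resolved by capillary electrophoresis after RT-PCR, reflecting endogenous factor activity in transfected HepG2. Exposure 24 h. Gain or loss of signal fitted bidirectionally against DMSO.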

Assay [9] can be described thus: ATG_MRE_CIS: Attagene CIS-FACTORIAL HepG2 Assay for human Metal Responsive Element (MRE) (AID 2282954). The settings on record: HepG2 MRE cis-reporter transcription, Attagene multiplex; actives raise or lower the signal. The method, boiled down:
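Readout: capillary electrophoresis of 6-FAM-labelled, HpaI-digested RT-PCR reporter products. System: HepG2 cells carrying transient multiplexed cis reporters, dosed 24 h. Analysis: bidirectional fit, DMSO baseline.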

Assay [10] has as its target Paired box protein Pax-6 (Homo sapiens) (UniProt P26367). The assay can be described thus: ATG_Pax6_CIS: Attagene CIS-FACTORIAL HepG2 Assay for human Paired Box 6 (PAX6) (AID 2282956). The settings on record: HepG2 CIS-FACTORIAL PAX6 reporter transcription, RNA readout; actives raise or lower the signal. The method, boiled down: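 DMSO-referenced bidirectional fits of reporter mRNA fluorescence; HepG2 with transient cis-promoter MRTUs, 24 h post-dose, RT-PCR plus capillary electrophoresis detection.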

Assay [11] in a line: ATG_PXRE_CIS: Attagene CIS-FACTORIAL HepG2 Assay for human Pregnane X Receptor Element (PXRE) (AID 2282957). The following applies: HepG2 Attagene CIS-FACTORIAL PXRE reporter, mRNA; actives raise or lower the signal. The method, boiled down: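 Read-out: fluorescence of reporter-specific RT-PCR products resolved by capillary electrophoresis, fitted bidirectionally relative to DMSO. Human HepG2 liver cells carried transfected cis-promoter reporter units and were exposed to chemicals for 24 h.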

The nature of assay [12]: ATG_RORE_CIS: Attagene CIS-FACTORIAL HepG2 Assay for human RAR-related Orphan Receptor Element (RORE) (AID 2282959). The settings on record: HepG2 Attagene cis-factorial RORE reporter, mRNA; actives raise or lower the signal. The method, boiled down:
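Fluorescence intensity of reporter-specific cDNA fragments, separated by capillary electrophoresis, gives the signal. Source: HepG2 liver cells transiently transfected with cis-element reporters and exposed 24 h; DMSO-normalized bidirectional fit.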

The nature of assay [13]: ATG_Sox_CIS: Attagene CIS-FACTORIAL HepG2 Assay for human SRY-box transcription factor (SOX) (AID 2282960). The following applies: HepG2 Attagene cis-factorial SOX reporter, mRNA; actives raise or lower the signal. The method, boiled down:
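After 24 h of chemical treatment, transfected HepG2 reporter cells are lysed for total RNA. Transcript levels come from RT-PCR with labelled primer extension and capillary electrophoresis, analysed bidirectionally versus DMSO.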

The target in assay [14] is Transcription factor Sp1 (Homo sapiens) (UniProt P08047). In words: ATG_Sp1_CIS: Attagene CIS-FACTORIAL HepG2 Assay for human Specificity Protein 1 (Sp1) (AID 2282961). The following applies: HepG2 Sp1 cis-reporter transcription, actives raise or lower the signal. In short, it runs like this: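 Sp1-driven reporter mRNA, read as capillary electrophoresis fluorescence after RT-PCR, in transiently transfected HepG2 cells dosed for 24 h; signal change in either direction relative to DMSO.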

Assay [15] can be described thus: ATG_SREBP_CIS: Attagene CIS-FACTORIAL HepG2 Assay for human Sterol Regulatory Element Binding (SREBP) (AID 2282962). The following applies: HepG2 Attagene cis-factorial SREBP reporter, mRNA; actives raise or lower the signal. The method, boiled down:
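In this cis-format assay, HepG2 liver cells express reporters controlled by promoter elements responsive to native transcription factors. Exposure lasts 24 h; reporter mRNA fluorescence from capillary electrophoresis gives the signal, fitted bidirectionally against DMSO.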

Assay [16] has as its target Signal transducer and activator of transcription 3 (Homo sapiens) (UniProt P40763). In words: ATG_STAT3_CIS: Attagene CIS-FACTORIAL HepG2 Assay for human Signal Transducer and Activator of Transcription 3 (STAT3) (AID 2282963). The settings on record: HepG2, Attagene cis-factorial STAT3 reporter transcription; actives raise or lower the signal. In short, it runs like this:
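Uses human liver HepG2 transiently carrying cis-regulated reporter transcription units. Following 24 h dosing, reporter mRNA induction was detected by RT-PCR and capillary electrophoresis, analysed bidirectionally versus DMSO.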

Assay [17] is described as follows: ATG_TA_CIS: Attagene CIS-FACTORIAL HepG2 Assay for human TA Basal Promoter (AID 2282964). The following applies: HepG2 Attagene CIS-factorial TA basal promoter reporter; actives raise or lower the signal. In short, it runs like this: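 HepG2 cells transiently transfected with multiplexed cis-promoter reporter units, dosed 24 h. Reporter mRNA measured by RT-PCR, 6-FAM labelling, HpaI digestion and capillary electrophoresis; bidirectional fit versus DMSO baseline, serving as background control.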

For assay [18], the target named is Heat shock factor protein 1 (Homo sapiens) (UniProt Q00613). In words: ATG_HSE_CIS: Attagene CIS-FACTORIAL HepG2 Assay for human Heat Shock Transcription Factor 1 (HSE) (AID 2282953). The settings on record: HepG2 HSE cis-reporter, Attagene RNA transcription; actives raise or lower the signal. In short, it runs like this:
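HepG2 cells transiently transfected with multiple reporter transcription units under cis-regulatory promoter control, measuring endogenous transcription factor activity. After 24 h chemical exposure, reporter mRNA quantified by RT-PCR, fluorescent labelling, HpaI digestion and capillary electrophoresis; bidirectional fit versus DMSO.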

A short description of assay [19]: ATG_PPRE_CIS: Attagene CIS-FACTORIAL HepG2 Assay for human Peroxisome Proliferator-activated Response Element (PPRE) (AID 2282958). The settings on record: HepG2 PPRE cis-element reporter, Attagene transcription factor profiling; actives raise or lower the signal. In short, it runs like this: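 Multiplexed reporter transcription units under cis-regulatory promoters were transfected into HepG2 cells to capture endogenous factor activity. A 24 h incubation preceded RNA isolation and fluorescent RT-PCR fragment analysis.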

The nature of assay [20]: ATG_PBREM_CIS: Attagene CIS-FACTORIAL HepG2 Assay for human Phenobarbital-responsive Enhancer Module (PBREM) (AID 2282955). The settings on record: HepG2 PBREM cis-reporter, Attagene multiplexed transcription; actives raise or lower the signal. The method, boiled down:
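After a 24 h incubation with test chemical, transfected HepG2 cells yield total RNA; reporter-specific RT-PCR products are fluorescently labelled, HpaI-digested and resolved by capillary electrophoresis against ROX size standards.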

Chain of Hypoxia-inducible factor 1-alpha (Homo sapiens) (Q16665 whole entry, looked up): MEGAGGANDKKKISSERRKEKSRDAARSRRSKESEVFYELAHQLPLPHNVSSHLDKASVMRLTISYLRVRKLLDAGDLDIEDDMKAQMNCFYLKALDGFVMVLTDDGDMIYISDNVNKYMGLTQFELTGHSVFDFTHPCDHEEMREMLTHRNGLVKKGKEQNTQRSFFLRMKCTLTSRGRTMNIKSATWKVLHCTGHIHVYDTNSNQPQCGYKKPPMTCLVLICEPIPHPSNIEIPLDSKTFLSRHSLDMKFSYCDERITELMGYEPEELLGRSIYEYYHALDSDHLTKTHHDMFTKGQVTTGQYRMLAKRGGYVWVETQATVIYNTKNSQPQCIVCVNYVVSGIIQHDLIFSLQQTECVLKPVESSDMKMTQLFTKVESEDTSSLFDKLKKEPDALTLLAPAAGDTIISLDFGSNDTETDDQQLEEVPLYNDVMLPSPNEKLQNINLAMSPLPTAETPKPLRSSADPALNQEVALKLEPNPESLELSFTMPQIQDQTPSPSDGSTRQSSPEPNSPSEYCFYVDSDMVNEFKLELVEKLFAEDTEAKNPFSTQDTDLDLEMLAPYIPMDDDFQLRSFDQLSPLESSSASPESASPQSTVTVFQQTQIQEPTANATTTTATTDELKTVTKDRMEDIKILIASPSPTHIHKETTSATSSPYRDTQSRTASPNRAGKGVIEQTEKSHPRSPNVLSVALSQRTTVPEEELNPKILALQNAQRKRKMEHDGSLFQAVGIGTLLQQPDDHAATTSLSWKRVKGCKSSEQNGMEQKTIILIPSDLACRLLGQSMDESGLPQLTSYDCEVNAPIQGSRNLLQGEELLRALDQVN
Chain of Heat shock factor protein 1 (Homo sapiens) (Q00613 whole entry, looked up): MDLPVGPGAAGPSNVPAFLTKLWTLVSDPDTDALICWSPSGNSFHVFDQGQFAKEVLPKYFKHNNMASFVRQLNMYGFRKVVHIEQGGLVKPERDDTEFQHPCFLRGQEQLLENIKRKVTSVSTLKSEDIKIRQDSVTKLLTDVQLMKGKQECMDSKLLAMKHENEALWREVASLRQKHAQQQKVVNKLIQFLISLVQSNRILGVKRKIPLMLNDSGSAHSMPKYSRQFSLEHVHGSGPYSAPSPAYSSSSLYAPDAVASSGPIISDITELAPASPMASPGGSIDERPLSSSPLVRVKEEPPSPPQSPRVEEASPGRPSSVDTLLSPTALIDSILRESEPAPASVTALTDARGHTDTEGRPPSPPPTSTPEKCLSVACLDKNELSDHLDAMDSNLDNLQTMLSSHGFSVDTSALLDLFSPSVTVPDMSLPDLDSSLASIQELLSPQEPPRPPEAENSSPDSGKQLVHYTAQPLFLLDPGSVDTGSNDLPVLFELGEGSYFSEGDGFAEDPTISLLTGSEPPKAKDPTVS
Chain of Paired box protein Pax-6 (Homo sapiens) (P26367 whole entry, looked up): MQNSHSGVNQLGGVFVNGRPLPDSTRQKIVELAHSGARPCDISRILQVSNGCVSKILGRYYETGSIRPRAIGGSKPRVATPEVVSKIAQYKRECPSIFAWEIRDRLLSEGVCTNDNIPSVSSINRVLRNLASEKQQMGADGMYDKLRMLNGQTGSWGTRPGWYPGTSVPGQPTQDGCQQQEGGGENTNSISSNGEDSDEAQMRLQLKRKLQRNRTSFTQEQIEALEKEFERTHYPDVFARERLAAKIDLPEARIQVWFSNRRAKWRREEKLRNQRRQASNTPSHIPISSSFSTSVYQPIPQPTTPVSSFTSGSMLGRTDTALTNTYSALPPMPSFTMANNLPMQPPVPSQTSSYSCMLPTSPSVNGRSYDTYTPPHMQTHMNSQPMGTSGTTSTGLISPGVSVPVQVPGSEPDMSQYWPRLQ
Chain of Signal transducer and activator of transcription 3 (Homo sapiens) (P40763 whole entry, looked up): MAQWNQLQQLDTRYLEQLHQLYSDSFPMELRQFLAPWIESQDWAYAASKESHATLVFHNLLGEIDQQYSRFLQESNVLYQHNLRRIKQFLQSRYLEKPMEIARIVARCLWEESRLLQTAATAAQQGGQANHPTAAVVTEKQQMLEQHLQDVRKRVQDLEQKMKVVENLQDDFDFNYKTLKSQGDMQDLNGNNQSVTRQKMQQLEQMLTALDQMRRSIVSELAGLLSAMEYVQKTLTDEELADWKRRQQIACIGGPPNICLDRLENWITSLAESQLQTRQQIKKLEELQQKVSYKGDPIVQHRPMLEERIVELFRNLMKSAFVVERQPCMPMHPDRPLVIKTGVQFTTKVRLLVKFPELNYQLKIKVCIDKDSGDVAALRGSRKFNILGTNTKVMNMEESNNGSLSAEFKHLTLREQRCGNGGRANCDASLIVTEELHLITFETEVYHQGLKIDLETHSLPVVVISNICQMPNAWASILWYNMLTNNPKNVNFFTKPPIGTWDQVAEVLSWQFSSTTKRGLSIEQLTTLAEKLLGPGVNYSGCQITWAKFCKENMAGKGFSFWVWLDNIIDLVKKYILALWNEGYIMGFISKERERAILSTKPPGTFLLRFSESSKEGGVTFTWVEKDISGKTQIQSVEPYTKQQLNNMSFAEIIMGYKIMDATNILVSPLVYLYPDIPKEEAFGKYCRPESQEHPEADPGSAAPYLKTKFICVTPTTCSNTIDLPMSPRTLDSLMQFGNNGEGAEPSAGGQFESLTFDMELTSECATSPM
Chain of Transcription factor Sp1 (Homo sapiens) (P08047 whole entry, looked up): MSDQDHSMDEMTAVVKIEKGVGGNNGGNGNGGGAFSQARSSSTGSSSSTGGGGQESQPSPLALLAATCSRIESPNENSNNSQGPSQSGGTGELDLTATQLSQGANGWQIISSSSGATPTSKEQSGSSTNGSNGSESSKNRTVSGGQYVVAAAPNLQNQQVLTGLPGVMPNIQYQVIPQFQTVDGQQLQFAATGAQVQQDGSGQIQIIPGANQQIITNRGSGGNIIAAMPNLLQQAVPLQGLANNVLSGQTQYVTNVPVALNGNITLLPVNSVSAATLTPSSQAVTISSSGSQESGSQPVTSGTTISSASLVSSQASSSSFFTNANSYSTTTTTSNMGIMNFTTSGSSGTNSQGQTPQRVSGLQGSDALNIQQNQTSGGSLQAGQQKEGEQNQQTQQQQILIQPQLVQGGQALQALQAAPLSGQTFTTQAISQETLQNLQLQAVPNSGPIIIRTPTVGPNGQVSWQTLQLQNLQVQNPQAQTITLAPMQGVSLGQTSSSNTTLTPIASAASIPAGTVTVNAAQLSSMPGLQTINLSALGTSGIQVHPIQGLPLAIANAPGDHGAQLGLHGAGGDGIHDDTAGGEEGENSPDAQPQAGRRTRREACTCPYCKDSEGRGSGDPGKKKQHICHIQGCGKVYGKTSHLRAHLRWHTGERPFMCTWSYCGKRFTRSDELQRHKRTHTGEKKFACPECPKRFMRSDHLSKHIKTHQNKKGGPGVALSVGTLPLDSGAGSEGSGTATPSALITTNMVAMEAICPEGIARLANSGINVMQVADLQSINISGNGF
Chain of Bile acid receptor (Homo sapiens) (Q96RI1 whole entry, looked up): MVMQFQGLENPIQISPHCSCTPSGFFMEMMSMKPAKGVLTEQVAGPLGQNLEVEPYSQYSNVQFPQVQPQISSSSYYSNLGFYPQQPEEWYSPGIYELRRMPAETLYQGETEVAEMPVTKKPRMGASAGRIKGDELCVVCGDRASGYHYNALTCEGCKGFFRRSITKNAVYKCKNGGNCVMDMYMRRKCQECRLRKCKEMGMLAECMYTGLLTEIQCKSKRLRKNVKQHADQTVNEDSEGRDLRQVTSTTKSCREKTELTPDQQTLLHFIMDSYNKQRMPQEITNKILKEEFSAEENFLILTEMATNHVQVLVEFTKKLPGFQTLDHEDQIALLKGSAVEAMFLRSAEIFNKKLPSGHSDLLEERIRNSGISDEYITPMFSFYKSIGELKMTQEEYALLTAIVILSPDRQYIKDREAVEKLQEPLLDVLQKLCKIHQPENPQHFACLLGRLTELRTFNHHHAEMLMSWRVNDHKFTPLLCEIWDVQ
Chain of Hepatocyte nuclear factor 6 (Homo sapiens) (Q9UBC0 whole entry, looked up, the tested form may be a part): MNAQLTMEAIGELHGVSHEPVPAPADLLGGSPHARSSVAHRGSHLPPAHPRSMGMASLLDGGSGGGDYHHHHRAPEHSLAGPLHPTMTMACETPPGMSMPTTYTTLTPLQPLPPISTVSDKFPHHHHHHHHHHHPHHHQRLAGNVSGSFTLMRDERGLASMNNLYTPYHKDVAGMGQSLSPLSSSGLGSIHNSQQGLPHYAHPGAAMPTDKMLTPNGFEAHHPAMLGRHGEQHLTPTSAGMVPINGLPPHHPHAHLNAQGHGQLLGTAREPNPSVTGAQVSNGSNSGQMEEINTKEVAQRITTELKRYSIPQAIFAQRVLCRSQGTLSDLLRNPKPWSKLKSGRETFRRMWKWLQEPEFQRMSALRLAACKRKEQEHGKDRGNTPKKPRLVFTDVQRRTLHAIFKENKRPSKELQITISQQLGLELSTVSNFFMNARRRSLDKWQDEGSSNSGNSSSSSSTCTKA

`CC(CO)(CO)[N+](=O)[O-]`: the result in [1], in [2], in assay [3], in assay [4], in assay [5] and in [6] was inactive. Also, the outcome in [7], in assay [8], in assay [9], in assay [10], in assay [11] and in [12] was inactive. Besides, the compound was classed as inactive in [13], in [14], in assay [15], in assay [16] and in [17].

Take `CC(O)COCC(C)O` (stereo not given): the compound was called inactive in assay [1], in assay [2], in assay [3], in assay [5], in assay [6] and in assay [7]. For the same compound, the compound was called inactive in [8], in assay [18], in [9], in assay [10], in assay [11] and in assay [19]. Moreover, the call in assay [12], in assay [13], in [14], in assay [15], in assay [16] and in assay [17] was inactive.

Take `CCC(=O)OC/C=C(\C)CCC=C(C)C`: the compound was called inactive in [1], in assay [2], in assay [3], in [5], in assay [6] and in assay [7]. Moreover, the compound was called inactive in assay [8], in assay [18], in assay [9], in [10], in assay [19] and in [12]. The outcome in assay [13], in [14], in assay [15], in assay [16] and in assay [17] was inactive. Moreover, the AC50 in [11] is 44 µM (active).

For `COc1ccc(N)c(C)c1`, the result in assay [1], in assay [2], in assay [4], in assay [5], in [6] and in assay [7] was inactive. The outcome in [8], in [18], in assay [9], in [12], in [13] and in assay [14] was inactive. Also, the outcome in [15] and in assay [17] was inactive. Further, the AC50 is 181 µM (active) in assay [20] and 27.3 µM (active) in assay [11].

Consider `CCCCCCCCSCc1cc(C)c(O)c(CSCCCCCCCC)c1`, for which the compound was classed as inactive in assay [1], in assay [2], in assay [3], in assay [4], in [5] and in assay [6]. Moreover, the compound was called inactive in assay [7], in assay [18], in [9], in assay [20], in [10] and in assay [19]. Further, the result in assay [12], in [13], in assay [15], in [16] and in [17] was inactive. Besides, the concentration at half-maximal activity (AC50) in assay [11] is 19.8 µM (active).

Regarding `CN(C)c1ccc(C=O)cc1`, the result in [1], in assay [2], in assay [3], in [5], in [6] and in [7] was inactive. In addition, the call in assay [8], in assay [18], in assay [9], in assay [20], in assay [11] and in assay [19] was inactive. Moreover, the result in assay [12], in assay [13], in assay [14], in [15], in [16] and in assay [17] was inactive.

For `C=C(C)C(=O)OCCOCCOC(=O)C(=C)C`, the outcome in [1], in assay [2], in assay [4], in assay [5], in [6] and in assay [7] was inactive. In addition, the compound was classed as inactive in [8], in assay [18], in assay [9], in assay [10], in assay [11] and in assay [13]. Also, the outcome in assay [14], in [15] and in assay [17] was inactive.
